This is part of a sample that, as a whole, favours compounds with a hit. Of some 79,000 tested, about 15% had one in any assay. Calls of active or inactive are those of the source. No stated cut-off is given here; in the data, active means growth inhibition above about 70%; inactive means the rest.
What was measured:
[1] = NCI Yeast Anticancer Drug Screen. Data for the rad50 strain (AID 155);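 further: 0% = growth of vehicle-only cultures of the same strain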; conditions: S. cerevisiae rad50 strain growth inhibition, active compounds read high
Summary of the method: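 Genetically altered yeast (DNA repair pathway); compound treatment; growth inhibition vs vehicle ctrl.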

[2] = NCI Yeast Anticancer Drug Screen. Data for the mec2-1 strain (AID 157); conditions: S. cerevisiae mec2-1 strain, active compounds read high
Summary of the method: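 Yeast mec2-1 mutant treated with compound. Readout: growth inhibition vs vehicle controls.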

[3] = NCI Yeast Anticancer Drug Screen. Data for the sgs1 mgt1 strain (AID 161);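 further: 0% = growth of cultures given vehicle only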; conditions: S. cerevisiae sgs1 mgt1 strain, active compounds read high
Summary of the method: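 Genetically altered yeast, compound exposure, growth inhibition relative to vehicle.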

[4] = NCI Yeast Anticancer Drug Screen. Data for the cln2 rad14 strain (AID 165);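 further: 0% = growth equal to vehicle treated cultures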; conditions: S. cerevisiae cln2 rad14 strain, active compounds read high
Summary of the method: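 cln2 rad14 yeast strain; compound exposure; growth inhibition read vs vehicle controls.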

[5] = NCI Yeast Anticancer Drug Screen. Data for the bub3 strain (AID 167); conditions: S. cerevisiae bub3 mutant strain, active compounds read high
Summary of the method: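 Yeast carrying a defined mutation is treated with each compound, and growth is compared with that of vehicle-exposed cells to give inhibition.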

[6] = NCI Yeast Anticancer Drug Screen. Data for the mlh1 rad18 strain (AID 175); conditions: S. cerevisiae mlh1 rad18 strain growth inhibition, active compounds read high
Summary of the method: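 Yeast w/ defined DNA-repair lesions; compound exposure; growth vs vehicle controls → % inhibition.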

[7] = at 5.0 µM (retest, dose inferred, filed as 0.5)
[8] = at 50.0 µM (retest, dose inferred, filed as 5.0)

Measured: growth inhibition

OC(c1ccc(Cl)cc1)C(Cl)(Cl)Cl (stereo not given)
inactive: [1]; [7] 6% | [2]; [7] 0% | [3]; [7] -1% | [3]; [8] 35% | [4]; [7] 1% | [5]; [7] -8% | [6]; [7] 3%
active: [1]; [8] 98% | [1]; at 50.0 µM 97.6% | [2]; [8] 98% | [2]; at 50.0 µM 96.8% | [3]; at 50.0 µM 81.2% | [4]; [8] 96% | [4]; at 50.0 µM 77.8% | [5]; [8] 99% | [5]; at 50.0 µM 95.3% | [6]; [8] 97% | [6]; at 50.0 µM 97.5%

CN1c2cccc[c]2[Sn]([CH3])([CH3])[c]2ccccc21
active: [1]; [7] 98% | [1]; [8] 99% | [1]; at 50.0 µM 99.4% | [2]; [7] 99% | [2]; [8] 99% | [2]; at 50.0 µM 99.2% | [3]; [7] 97% | [3]; [8] 99% | [3]; at 50.0 µM 99.5% | [4]; [7] 77% | [4]; [8] 100% | [4]; at 50.0 µM 94% | [5]; [8] 99% | [5]; at 50.0 µM 99.2% | [6]; [7] 98% | [6]; [8] 99% | [6]; at 50.0 µM 99.3%
inactive: [5]; [7] 7%

CC(O)C(=O)O.CC(O)C(=O)O.[Ni] (stereo not given)
inactive: [1]; [7] -1% | [1]; [8] 7% | [1]; at 50.0 µM 4.2% | [2]; [7] 5% | [2]; [8] 3% | [2]; at 50.0 µM 19.1% | [3]; [7] -1% | [3]; [8] 4% | [3]; at 50.0 µM 0.95% | [4]; [7] -5% | [4]; [8] -2% | [5]; [7] 1% | [5]; [8] 0% | [5]; at 50.0 µM 18.1% | [6]; [7] -2% | [6]; [8] 12% | [6]; at 50.0 µM 19.4%
active: [4]; at 50.0 µM 74%

CCC[CH2][Sn]([Cl])([CH2]Cl)[CH2]CCC
active: [1]; [7] 97% | [1]; [8] 99% | [1]; at 50.0 µM 99% | [2]; [7] 99% | [2]; [8] 100% | [2]; at 50.0 µM 99.2% | [3]; [7] 98% | [3]; [8] 99% | [3]; at 50.0 µM 99.4% | [4]; [7] 98% | [4]; [8] 98% | [4]; at 50.0 µM 99.3% | [5]; [7] 98% | [5]; [8] 99% | [5]; at 50.0 µM 99.3% | [6]; [7] 99% | [6]; [8] 99% | [6]; at 50.0 µM 99.2%

C[As](C)SCC1OC2OC(C)(C)OC2C2OC(C)(C)OC12 (stereo not given)
active: [1]; [8] 97% | [1]; at 50.0 µM 91.5% | [2]; [8] 99% | [2]; at 50.0 µM 92.2% | [3]; [8] 83% | [3]; at 50.0 µM 92.5% | [4]; [8] 73% | [4]; at 50.0 µM 90.1% | [5]; [8] 99% | [5]; at 50.0 µM 91.5% | [6]; [8] 96% | [6]; at 50.0 µM 90.2%
inactive: [1]; [7] 28% | [2]; [7] 21% | [3]; [7] 45% | [4]; [7] 48% | [5]; [7] 44% | [6]; [7] 24%

O=c1c[n+](-c2ccc[nH+]c2)[nH]o1.[Cl][Hg][Cl]
active: [1]; [7] 99% | [1]; [8] 99% | [1]; at 50.0 µM 99.3% | [2]; [7] 100% | [2]; [8] 100% | [2]; at 50.0 µM 99.5% | [3]; [7] 100% | [3]; [8] 100% | [3]; at 50.0 µM 99.5% | [4]; [7] 99% | [4]; [8] 99% | [4]; at 50.0 µM 99.3% | [5]; [7] 99% | [5]; [8] 99% | [5]; at 50.0 µM 99.4% | [6]; [7] 99% | [6]; [8] 99% | [6]; at 50.0 µM 99.2%

CO/C(N)=C(\C#N)N=Cc1cccnc1
active: [2]; at 50.0 µM 80.2%
inactive: [1]; [7] 25% | [1]; [8] 26% | [1]; at 50.0 µM 29.6% | [2]; [7] 25% | [2]; [8] 30% | [3]; [7] 20% | [3]; [8] 32% | [3]; at 50.0 µM 36.7% | [4]; [7] 26% | [4]; [8] 25% | [4]; at 50.0 µM 15.4% | [5]; [7] 29% | [5]; [8] 47% | [5]; at 50.0 µM 48.2% | [6]; [7] 29% | [6]; [8] 25% | [6]; at 50.0 µM -25.4%

CCNc1ncc2ccccc2c1-c1ccc(N2CCN(CCCl)CC2)cc1
active: [1]; [8] 93% | [1]; at 50.0 µM 97.8% | [2]; [8] 89% | [2]; at 50.0 µM 74% | [3]; [8] 97% | [3]; at 50.0 µM 98.7% | [4]; [8] 90% | [4]; at 50.0 µM 93.5% | [5]; [8] 95% | [5]; at 50.0 µM 97.2% | [6]; [8] 97% | [6]; at 50.0 µM 98%
inactive: [1]; [7] 15% | [2]; [7] 13% | [3]; [7] 11% | [4]; [7] 2% | [5]; [7] 13% | [6]; [7] 8%

OC1CCCC[CH]1[Hg][Cl] (stereo not given)
inactive: [3]; at 50.0 µM 49.2%
active: [1]; [7] 99% | [1]; [8] 99% | [1]; at 50.0 µM 99.3% | [2]; [7] 100% | [2]; [8] 100% | [2]; at 50.0 µM 99.7% | [3]; [7] 100% | [3]; [8] 100% | [4]; [7] 99% | [4]; [8] 99% | [4]; at 50.0 µM 99.3% | [5]; [7] 100% | [5]; [8] 100% | [5]; at 50.0 µM 99.3% | [6]; [7] 100% | [6]; [8] 100% | [6]; at 50.0 µM 99.5%

CN(/N=C/c1ccc(Cl)cc1)P(=O)(N1CC1)N1CC1
inactive: [1]; [7] 24% | [1]; [8] 28% | [1]; at 50.0 µM -15.7% | [2]; [7] 14% | [2]; [8] 17% | [2]; at 50.0 µM -12.2% | [3]; [7] 18% | [3]; [8] 24% | [3]; at 50.0 µM -3.4% | [4]; [7] 31% | [4]; [8] 20% | [4]; at 50.0 µM 11.7% | [5]; [7] 18% | [5]; [8] 18% | [5]; at 50.0 µM -0.25% | [6]; [7] 23% | [6]; [8] 28% | [6]; at 50.0 µM 0.65%

From PubChem BioAssay (NCI)
